The values that follow come from PubChem BioAssay (NCI).

Where “and” joins values, the source holds several entries; their conditions need not be identical. Identical values can stand only once. Compounds without any hit were thinned out: in the full panel of roughly 83,000, 20% have a hit.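 Method: cells in 96-well plates; compound added at one concentration; 48 h incubation; percent growth measured; values under 10 scored active.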 Calls of active or inactive are those of the source.

Assay in all cases: NCI-60 one-dose screen, 48 h (100 = growth as untreated, 0 = no growth, -100 = all killed)
Conditions in all cases: 10 µM unless noted

Assay [1] concerns HCT-15 colon.
Assay [2] concerns HT29 colon.
Assay [3] relates to SNB-75 CNS.
Assay [4] deals with U251 CNS.
Assay [5] has as its system PC-3 prostate.
Assay [6] deals with SK-MEL-5 melanoma.
Assay [7] concerns UACC-62 melanoma.
The test system of assay [8] is LOX IMVI melanoma.
Assay [9] relates to SK-MEL-28 melanoma.
Assay [10] concerns SK-MEL-2 melanoma.
Assay [11] has as its system EKVX NSCLC.
Assay [12] relates to SN12C renal.
Assay [13] has as its system UO-31 renal.
Assay [14] concerns TK-10 renal.
Assay [15] concerns ACHN renal.
Assay [16] has as its system A498 renal.
For assay [17], the system named is CCRF-CEM leukemia.
The subject of assay [18] is MOLT-4 leukemia.
In assay [19] the test system is CAKI-1 renal.
Assay [20] relates to SNB-19 CNS.

`N#Cc1ccc(/C=C/C(=O)c2ccccc2)cc1`: the growth was 49.6% (inactive) and 82.3% (inactive) in [1]; 12% (inactive) and 70.5% (inactive) in assay [2]; 87.3% (inactive) in [3]; 33.2% (inactive) and 62.5% (inactive) in assay [4]; 52.2% (inactive) in assay [5]; 90.9% (inactive) and 102% (inactive) in assay [6]. The growth in assay [7] is 91.3% (inactive) and 89.9% (inactive); in [8], 28% (inactive) and 82% (inactive); in assay [9], 124% (inactive) and 93.1% (inactive); in [10], 90.7% (inactive); in assay [11], 95.9% (inactive) and 111% (inactive); in assay [12], 96.2% (inactive) and 92.6% (inactive). Moreover, the growth in assay [13] is -37.5% (active); in assay [14], 98.9% (inactive) and 55.8% (inactive); in assay [15], 112% (inactive) and 92.9% (inactive); in [16], 112% (inactive) and 84.1% (inactive); in assay [17], 17.6% (inactive) and 3.61% (active); in assay [18], -35.1% (active) and 29.4% (inactive).
Turning to `Cc1nc2c(=O)[nH]c(=S)[nH]c2[nH]c1=O`, the growth is 105% (inactive) and 104% (inactive) in assay [1]; 104% (inactive) and 105% (inactive) in assay [2]; 97.4% (inactive) and 84.1% (inactive) in [3]; 113% (inactive) and 104% (inactive) in [4]; 105% (inactive) and 96.7% (inactive) in assay [5]; 111% (inactive) in assay [6]. The growth was 104% (inactive) and 100% (inactive) in [7]; 96% (inactive) in assay [8]; 111% (inactive) and 112% (inactive) in assay [9]; 102% (inactive) and 114% (inactive) in assay [10]; 102% (inactive) and 97.1% (inactive) in assay [12]; 93.8% (inactive) and 87.3% (inactive) in [13]. Besides, the growth in assay [14] was 106% (inactive) and 119% (inactive); in [15], 103% (inactive) and 97.6% (inactive); in assay [19] it was 94.4% (inactive) and 93.9% (inactive); in assay [16], 97.5% (inactive) and 97.3% (inactive); in [17], 101% (inactive) and 104% (inactive); in assay [18] it was 100% (inactive) and 103% (inactive).
On to `COc1ccc(C(=O)C(O)c2ccc(OC)cc2)cc1` (stereo unspecified), for which the growth in assay [1] is 110% (inactive) and 107% (inactive); in assay [2] it was 106% (inactive) and 111% (inactive); in assay [3], 98% (inactive) and 94.1% (inactive); in assay [4], 105% (inactive) and 95.7% (inactive); in [5], 93.9% (inactive) and 92.2% (inactive); in assay [6] it was 105% (inactive). Also, the growth was 100% (inactive) and 105% (inactive) in assay [7]; 96.4% (inactive) and 98.4% (inactive) in assay [8]; 114% (inactive) and 109% (inactive) in [9]; 111% (inactive) and 108% (inactive) in [10]; 107% (inactive) and 110% (inactive) in assay [11]; 113% (inactive) and 112% (inactive) in assay [12]. The growth in assay [13] is 89.1% (inactive) and 90.7% (inactive); in assay [14], 102% (inactive) and 107% (inactive); in assay [15], 109% (inactive) and 112% (inactive); in assay [19], 104% (inactive) and 100% (inactive); in [16], 97.4% (inactive) and 104% (inactive); in [17], 108% (inactive) and 105% (inactive). For the same molecule, in assay [18], the growth is 107% (inactive) and 100% (inactive).
`O=C(NC(=O)c1ccc(F)c(Cl)c1)NC1CC1`: the growth in [1] was 86.5% (inactive) and 74.6% (inactive); in [2] it was 96.4% (inactive) and 94.5% (inactive); in [3] it was 105% (inactive) and 122% (inactive); in [4], 104% (inactive); in assay [5], 98.6% (inactive) and 87.5% (inactive); in assay [6], 88% (inactive). Also, the growth in [7] is 99.8% (inactive) and 96.6% (inactive); in assay [8], 98.6% (inactive); in assay [9], 111% (inactive) and 107% (inactive); in assay [10], 107% (inactive); in assay [11] it was 89.6% (inactive); in assay [12], 102% (inactive) and 87.9% (inactive). Further, the growth in assay [13] was 96.8% (inactive); in assay [14] it was 94.3% (inactive) and 96.1% (inactive); in assay [15], 106% (inactive) and 108% (inactive); in assay [19], 104% (inactive) and 87.1% (inactive); in assay [16], 95.8% (inactive) and 96% (inactive); in assay [17] it was 97.2% (inactive) and 101% (inactive). The growth in [18] is 94.2% (inactive) and 75.6% (inactive).
In the case of `O=C1C=CC(=O)N1Cc1ccco1`, the growth was 34.1% (inactive) in assay [2]; 101% (inactive) in assay [3]; 91% (inactive) in assay [20]; 81.4% (inactive) in assay [4]; 81.6% (inactive) in [5]; 86.4% (inactive) in assay [6]. In addition, the growth is 86.4% (inactive) in assay [7]; 76.6% (inactive) in assay [8]; 113% (inactive) in assay [9]; 28.8% (inactive) in assay [10]; 103% (inactive) in assay [11]; 87.3% (inactive) in assay [12]. Besides, the growth in [13] was 62.6% (inactive); in assay [14] it was 94.4% (inactive); in assay [15], 5.76% (active); in assay [19] it was 40% (inactive); in assay [16], 110% (inactive); in [17] it was 101% (inactive). The growth in [18] is 79.5% (inactive).
Regarding `COc1ccc(/C=C/C(=O)O)cc1OC`, the growth in assay [2] is 106% (inactive) and 97.3% (inactive); in assay [3] it was 96.5% (inactive) and 103% (inactive); in [20], 102% (inactive) and 107% (inactive); in assay [4] it was 100% (inactive) and 103% (inactive); in assay [5], 95.1% (inactive) and 98.3% (inactive); in assay [6], 98% (inactive) and 97.9% (inactive). The growth in [7] is 98.9% (inactive) and 97.5% (inactive); in assay [8], 100% (inactive) and 98.9% (inactive); in assay [9], 111% (inactive) and 115% (inactive); in assay [10] it was 108% (inactive) and 101% (inactive); in assay [12], 101% (inactive) and 105% (inactive); in assay [13] it was 100% (inactive) and 97.5% (inactive). The growth in assay [14] is 102% (inactive) and 92.5% (inactive); in [15], 104% (inactive) and 112% (inactive); in assay [19], 101% (inactive); in assay [16], 104% (inactive); in assay [17] it was 98.1% (inactive); in [18], 104% (inactive) and 108% (inactive).
